The record followed here is ChEMBL document CHEMBL3433997, “St. Jude Leishmania screening dataset” (2016).

Holding throughout (assay type): functional
Experiment [1] concerns the target Solute carrier family 2, facilitated glucose transporter member 1 (Homo sapiens) (UniProt P11166). The experiment can be described thus: ST_JUDE_LEISH: Cytotoxicity at 2uM final concentration against transgenic Leishmania Mexicana promastigotes LmGLUT1 that are glucose transport deficient and complemented with the human glucose transporter GLUT1. Activity is measured by DNA content using SYBR green in vitro.

For experiment [2], the target named is Hexose transporter 1 (Plasmodium falciparum) (UniProt O97467). The experiment can be described thus: ST_JUDE_LEISH: Cytotoxicity at 2uM final concentration against transgenic Leishmania Mexicana promastigotes LmPfHT that are glucose transport deficient and complemented with the Plasmodium falciparum hexose transporter. Activity is measured by DNA content using SYBR green in vitro.

Experiment [3] has as its target Glucose transporter (Leishmania mexicana) (UniProt O61059). The experiment in a line: ST_JUDE_LEISH: Cytotoxicity at 2uM final concentration against transgenic Leishmania Mexicana promastigotes LmGT2 that are glucose transport deficient and complemented with the L. Mexicana glucose transporter 2. Activity is measured by DNA content using SYBR green in vitro.

Chain of Solute carrier family 2, facilitated glucose transporter member 1 (Homo sapiens) (P11166 whole entry): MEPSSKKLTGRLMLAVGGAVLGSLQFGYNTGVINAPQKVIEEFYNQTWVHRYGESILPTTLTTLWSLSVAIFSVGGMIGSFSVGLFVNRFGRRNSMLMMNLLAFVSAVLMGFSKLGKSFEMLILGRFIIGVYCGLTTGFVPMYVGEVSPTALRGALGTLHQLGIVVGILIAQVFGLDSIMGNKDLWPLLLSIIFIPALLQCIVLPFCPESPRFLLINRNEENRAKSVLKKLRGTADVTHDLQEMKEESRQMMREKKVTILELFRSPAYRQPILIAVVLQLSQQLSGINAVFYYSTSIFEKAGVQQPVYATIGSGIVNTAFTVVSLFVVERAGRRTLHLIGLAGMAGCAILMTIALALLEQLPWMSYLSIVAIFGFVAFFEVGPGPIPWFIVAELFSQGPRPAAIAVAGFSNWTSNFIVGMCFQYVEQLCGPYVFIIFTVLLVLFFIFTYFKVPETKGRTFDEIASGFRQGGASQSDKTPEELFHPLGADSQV

The term inhibition denotes the relative decrease from the control value, in per cent. Take `Cc1cc(NC(=O)c2ccco2)ccc1OC1CCN(Cc2ccccc2)CC1`: the inhibition in experiment [1] turned out to be 0.52%; in experiment [2], 4.72%; in experiment [3], 1.9%.
On the same counts, the results for `NC1CCN(c2nc(NCCCc3ccc(O)cc3)nc(NCc3ccccc3-c3ccccc3)n2)CC1` are 0.77%, 0.01% and 1.09%.
`CCN(c1ccccc1)S(=O)(=O)c1ccc(NC(=O)c2cc(-c3cc(C)ccc3O)n[nH]2)cc1`: the values for the inhibition in experiment [1], in experiment [2] and in experiment [3] were -1.82%, 5.38% and -1.84%, respectively.
The corresponding values for `O=S(=O)(c1ccc(OC(F)(F)F)cc1)C1CC2CCC(C1)N2S(=O)(=O)c1ccc(Cl)c(C(F)(F)F)c1` (configuration not stated) are 11.6%, 12.9% and 10.4%.
The corresponding values for `COCc1nc(N)nc(N)c1-c1ccc(Cl)c(Cl)c1` are -0.03%, 0.2% and 0.08%.
For `CNc1ccc(CNCc2ccc(-c3ccc(-c4nc5cccc(C)c5[nH]4)cc3)cc2)cc1`, the inhibition in experiment [1] was determined as 18.3%; in experiment [2], 15.5%; in experiment [3], 7.71%.
The corresponding values for `Cc1cccc(C(=O)NC(NC(=S)Nc2cc(Cl)ccc2Cl)C(Cl)(Cl)Cl)c1` (configuration not stated) are -0.37%, -1.9% and -2.85%.
The corresponding values for `Cc1c(F)cc(C(=O)NC2CC2)cc1-c1ccc2c(c1)c(C)nn2S(=O)(=O)c1cccs1` are 4.6%, 3.16% and 2.8%.
With `Oc1ccc2[nH]c(-c3cccs3)nc2c1CN1CCC(O)(c2ccccc2)CC1`, the inhibition in experiment [1] was found to be 10.6%; in experiment [2], 5.23%; in experiment [3], 9.03%.
The corresponding values for `COc1ccc2ncc(Cl)c([C@@H](O)CN3CCC(NCc4cc5c(cn4)OCCO5)CC3)c2c1` are 9.54%, 10.5% and 1.19%.
`N#Cc1ccc2c(c1)CCN(CCC1CCC(NC(=O)/C=C/c3cccc4ccccc34)CC1)CC2` (configuration not stated): the inhibition in experiment [1] is 4.36%; in experiment [2], 9.02%; in experiment [3] it was 2.63%.
The corresponding values for `COc1ccc2c(c1)CC(NCc1ccc(-c3ccc4nc[nH]c4c3)cc1)C2` (configuration not stated) are 4.22%, 2.21% and 1.31%.
On the same counts, the results for `COc1ccc(-c2ccccc2CNc2nc(NCCc3ccc(O)cc3)nc(N3CCNCC3)n2)cc1` are -2.91%, -0.55% and 0.12%.
As to `COc1ccc(CNC2CCN(C)CC2)cc1-c1ccc(S(=O)(=O)NCCc2ccccn2)s1`, the figures for the inhibition in experiment [1], in experiment [2] and in experiment [3] were -2.94%, -0.03% and 0.29%, respectively.
